# Measured values as given in PubChem BioAssay AID1578 (Sanford-Burnham Center for Chemical Genomics, 2009).
# The campaign covered roughly 290,000 compounds. About 3,000 (1%) were called active. No stated cut-off is given here; in the data, active means inhibition mostly above about 36% (no sharp cut-off); inactive means mostly below about 34%. This excerpt belongs to a sample that is enriched for actives.
# Assay: inhibition of NOD1-driven NF-kB reporter – cell-based, luminescence, uHTS, primary screen (AID 1578);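 further: HEK-293T reporter cells stimulated with the NOD1 agonist gamma-tri-DAP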
# Conditions: NOD1-driven NF-kB luciferase reporter cells, at 4 µM, active compounds read high
row,Compound,inhibition
1,CCCCS(=O)(=O)/C=C/[C@H]1[C@H](S(=O)(=O)CCCC)[C@H]2C=C[C@@H]1C2,-23.6% (inactive)
2,Cn1c(/C=C/c2ccccc2)nc2ccccc2c1=O,-12.9% (inactive)
3,O=C(N/N=C/C(Br)=C/c1ccccc1)c1cccnc1,10.1% (inactive)
4,Cc1cccc(COCC(CC(C)C)N2CCN(C(=O)c3ccc(C(C)(C)C)cc3)CCC2=O)c1 (stereo unspecified),77% (active)
5,Cc1cc(/C=C2\SC(=S)NC2=O)c(C)n1-c1cccc(O)c1,-11.9% (inactive)
6,CCc1c(C)nc2ncnn2c1NCCc1ccc(OC)cc1,53.3% (inactive)
7,N#C/C(=C\c1ccncc1)c1nc2c(s1)CCCC2,-9.5% (inactive)
8,CN1CCN(/N=C/c2ccc(N(C)c3ccccc3)cc2)CC1,-6.9% (inactive)
9,Cc1ccc(NC(=O)C2CC(=O)n3ncnc3N2)cc1C (stereo unspecified),-33.1% (inactive)
10,CCN1CCN(C(=O)Cn2nc(C)c3sc4ccccc4c3c2=O)CC1,-12.8% (inactive)
11,COC(=O)c1sccc1NC(=O)CSc1ccccc1NS(=O)(=O)c1ccc(Cl)cc1,44.2% (inactive)
12,CCCCNC(=O)N1CCN(c2ccccc2OC)CC1,-17.5% (inactive)
13,COc1ccc(C(=O)NC(=S)Nc2ccc(CN3CCOCC3)cc2)cc1,-0.3% (inactive)
14,COc1ccc(CNC(=O)CCSCc2ccc(C)cc2)cc1,-7.5% (inactive)
15,Cc1ccn2c(NCc3ccc4c(c3)OCO4)c(-c3ccc(O)cc3)nc2c1,3.7% (inactive)
16,CCOc1ccc(NC(=O)C2CCCN(S(=O)(=O)c3ccc4c(c3)CC(C)N4C(C)=O)C2)cc1 (stereo unspecified),-4% (inactive)
17,C=C1CC2C=C(NC(C)=O)CC(C1)C2 (stereo unspecified),-6.6% (inactive)
18,COC(=O)CCC(=O)N(C)CC1CCCN(CCc2cccc(C(F)(F)F)c2)C1 (stereo unspecified),6.2% (inactive)
19,COc1ccccc1C(=O)Nc1cccnc1,-35.2% (inactive)
20,O=C(Nc1ccc(Cl)c(Cl)c1)Nc1nnc(-c2ccncc2)s1,-26.4% (inactive)
21,Cc1cccc(CSc2ncnc3nc[nH]c23)c1,-13.3% (inactive)
22,Cc1cc2oc(=O)cc(Cn3ccnc3)c2cc1Cl,0.9% (inactive)
23,CCOC(=O)c1c(C2CC2)csc1NC(=O)COC(=O)c1cc(OC)c(OC)cc1[N+](=O)[O-],-39.9% (inactive)
24,Cc1c(C(=O)N2CCCCC2)sc(NC(=O)c2ccco2)c1C#N,-0.9% (inactive)

row,Compound,inhibition
1,CCOc1ccc(C(=O)Nc2cccc3ncccc23)cc1Cl,8.8% (inactive)
2,CN1C(=O)C(C)(C)c2cc(S(=O)(=O)N(C)Cc3ccccc3)ccc21,-4.1% (inactive)
3,Cc1ccccc1-c1nc(-c2ccccn2)no1,11.7% (inactive)
4,CCCC(=O)C1=C(O)C(C(=O)OC)C(C)(C)CC1=NCCCCCC(=O)O (stereo unspecified),-12.1% (inactive)
5,Cc1ccc(CNC(=O)CCSCc2ccccc2C)cc1,-14.9% (inactive)
6,COc1ccc(NC(=O)c2ccc(C)cc2)cc1,-19.2% (inactive)
7,COc1ccc(NC(=O)N2c3ccccc3CC2C)cc1OC (stereo unspecified),-26.9% (inactive)
8,Nc1nc(CSCc2ccccc2)nc(N2CCOCC2)n1,2% (inactive)
9,Cc1c(CCOC(=O)c2cccc([N+](=O)[O-])c2)sc[n+]1CC(=O)c1ccccc1,-44.5% (inactive)
10,C[C@@H]1CC[C@@]2(O[C@H](CCO)C[C@@H](O)[C@@H]2O)O1,-47.3% (inactive)
11,Cc1ccc(NC(=O)C2CCC(CNC(=O)[C@@H]3Cc4ccccc4CN3)CC2)cc1 (stereo partly specified),-2.3% (inactive)
12,CCOc1ccc2nc(SCC(=O)N3CCCCCC3)c(C#N)cc2c1,-18.2% (inactive)
13,CC1CC2(CCCC2)Nc2ccc(F)cc21 (stereo unspecified),-2% (inactive)
14,COc1ccc(/C=C/C(=O)c2ccc(Cl)s2)cc1O,-46% (inactive)
15,CCc1c(C)c(C#N)c2[nH]c3ccccc3n2c1=S,1.4% (inactive)
16,CCc1ccc(C2=NNC(=Nc3cccc(S(=O)(=O)N(C)C)c3)SC2)cc1,72.3% (active)
17,COCCN1CCn2c(nc3cc(NC(=O)c4cccs4)ccc32)C1,-28.2% (inactive)
18,Cc1ccc(/C=N/Nc2cccc(C(=O)O)c2)s1,4.1% (inactive)
19,CC(=O)OC(C(=O)NC1CCCCC1)c1ccccc1F (stereo unspecified),-33.2% (inactive)
20,O=C(/C=C/Nc1ccc(Br)cc1F)c1ccccc1,27.6% (inactive)
21,Cc1ccccc1OCCCC(=O)Nc1nccs1,6.5% (inactive)
22,CN1C2=CC=CC=CC2=[N+](C)C12C=CC(=[N+]([O-])[O-])C=C2[N+](=O)[O-] (stereo unspecified),-35.5% (inactive)
23,O=C1/C(=C/c2cccnc2)CCc2c1[nH]c1ccccc21,82% (active)
24,Cc1ccc(S(=O)(=O)Nc2nc3ccccc3nc2NCC2CCCO2)c(C)c1 (stereo unspecified),-1.8% (inactive)

row,Compound,inhibition
1,COc1ccccc1C(=O)N1CCN(c2cccc(Cl)c2)CC1,33.8% (inactive)
2,CS(=O)(=O)N(Cc1ccc(Cl)cc1)c1ccc(C(=O)NCCC2=CCCCC2)cc1,9.1% (inactive)
3,O=C(NC(c1ccccc1)c1ccccc1)c1cccc(S(=O)(=O)NCc2ccccc2)c1,-4.9% (inactive)
4,COc1ccccc1N1CCN(C(=O)CN2C(=O)C3CCCCC3C2=O)CC1 (stereo unspecified),-30.6% (inactive)
5,NS(=O)(=O)c1ccc(CNC(=S)NCc2ccc(F)cc2)cc1,14.6% (inactive)
6,COc1ccc(CCNC(=O)CC2SC(=NCCC(C)C)NC2=O)cc1OC (stereo unspecified),-12.2% (inactive)
7,CCN1CCN(c2nc3c(c(=O)n(C)c(=O)n3C)n2Cc2cccc3ccccc23)CC1,-7.8% (inactive)
8,Cc1ccc(N/C(=C\C(=O)c2ccccc2)C(=O)O)cc1,-33.5% (inactive)
9,COc1cccc(C(=O)Nc2ccc(Cl)c(C(F)(F)F)c2)c1,-30.7% (inactive)
10,CCCc1nnc(NC(=O)CCC(=O)N2CCN(Cc3cc(F)ccc3OC)CC2)s1,-10.4% (inactive)
11,Cc1cc(=O)oc(C)c1C(=O)NNC(=O)C1(C)CC1Br (stereo unspecified),-8.9% (inactive)
12,O=c1cc(C(F)(F)F)oc2c1ccc1ccccc12,-3.4% (inactive)
13,Cc1cc(=O)oc2c(C)c(OCC(=O)N3CCC(C(=O)O)CC3)ccc12,-25.2% (inactive)
14,N#Cc1c(-c2ccccc2)cc(-c2ccccc2)nc1SCc1nnc(-c2ccccc2)o1,12.9% (inactive)
15,NC(=O)c1cc2cc(Cl)ccc2oc1=Nc1cccc(C(F)(F)F)c1,-9.4% (inactive)
16,CC(=O)N1CCc2cc(S(=O)(=O)Nc3ccc(C)cc3)ccc21,0% (inactive)
17,O=C(c1ccco1)N1CCN(C(=O)c2cc3c(s2)-c2ccccc2OC3)CC1,-13% (inactive)
18,COC(=O)c1ccc(CSc2n[nH]c(-c3ccccc3)n2)o1,-16.9% (inactive)
19,COc1ccccc1OCCCC(=O)NC(C)c1ccccc1 (stereo unspecified),-14.4% (inactive)
20,O=C(CSc1nc2scc(-c3ccccc3)c2c(=O)[nH]1)NC1CCCCC1,67.6% (active)
21,O=C(Nc1ccc(Cl)cc1)Nc1nnc(CSCc2ccccc2)s1,-3.9% (inactive)
22,Cc1nc2ccccc2cc1C(=O)Nc1ccccc1Cl,-21.8% (inactive)
23,CCCCCCCCCCCC(=O)NC(C(=O)O)C(O)c1ccccc1 (stereo unspecified),55.2% (active)
24,O=C(CCl)c1ccc2c(c1)CCN2C(=O)C1CC1,76.4% (active)

row,Compound,inhibition
1,CCOC(=O)/C(=N/Nc1ccc(Cl)cc1)S(=O)(=O)c1ccccc1,-14.8% (inactive)
2,O=C(Nc1ccc(Cl)c(Cl)c1)Nc1nnc(CSc2ccccc2)s1,74.5% (active)
3,COP(=O)(OC)C(Nc1ccc(Cl)cc1)c1ccccc1 (stereo unspecified),-7.2% (inactive)
4,O=C(NCCOc1ccccc1)c1ccc2c(c1)OCO2,55.9% (active)
5,O=C(CSc1nnc(CNC(=O)c2ccccc2)o1)NCCc1ccccc1,72% (active)
6,COc1cc([N+](=O)[O-])ccc1NC(=S)NNC(=O)c1ccc2c(c1)OCO2,15.2% (inactive)
7,COC(=O)C1=C(Cn2cnc3ccccc32)NC(=O)NC1c1cc(C)ccc1C (stereo unspecified),14.7% (inactive)
8,Cc1ccc2c(c1)N(S(=O)(=O)c1cc(-c3onc(C)c3C)ccc1C)CCO2,29.7% (inactive)
9,CC1CCCCC1NC(=S)Nc1ccc(Cl)cc1Cl (stereo unspecified),42.2% (active)
10,Cn1ncc(Cl)c1C(=O)N/N=C/c1cccc(OC2CSC2)c1,-1.4% (inactive)
11,CCN(CCO)Cc1cc(=O)oc2c(C)c(C)ccc12,8.5% (inactive)
12,CSc1cccc(NC(=O)CCn2c(=O)c3cccn3c3cccnc32)c1,-16.4% (inactive)
13,COc1cc(C(=O)NCCNC(=O)c2cc(OC)c(C)c(OC)c2)cc(OC)c1C,-45.1% (inactive)
14,CCOC(=O)N1CCN(CC(=O)Nc2ccc(F)c(F)c2)CC1,10.6% (inactive)
15,CCC(=O)Nc1nc2ccccc2n1Cc1ccc(C)cc1,31.5% (inactive)
16,CC[n+]1ccccc1/C=C/c1ccc(N(C)C)cc1,40.5% (inactive)
17,Cc1ccsc1/C=C/c1n[nH]c(=O)c(C#N)c1C,9.3% (inactive)
18,Cc1ccc(S(=O)(=O)CC(=O)Nc2cc(C)on2)cc1,24.4% (inactive)
19,Cc1nn(Cc2c(Cl)cccc2Cl)c(C)c1NC(=O)/C=C/c1cnn(C)c1C,99% (active)
20,O=C(N/N=C/c1ccc(-c2cccc(C(F)(F)F)c2)o1)c1ccccc1Br,13.2% (inactive)
21,Cc1ccc(C(=O)NCCCN2CCOCC2)c(C)c1,-33.2% (inactive)
22,O=C(NC1CC1)C1CCN(C2CCN(C(=O)/C=C/c3cccc(F)c3F)CC2)CC1,-10.9% (inactive)
23,CC1(C)CCSC(/C=C/c2ccccc2)=N1,73.3% (active)
24,O=C(Nc1ccccc1Cl)c1ccc2ccccc2c1,-11.1% (inactive)
